Our source for the activity increase over dofetilide control, less the hit threshold values is PubChem BioAssay AID1835 (Johns Hopkins Ion Channel Center, 2009).

Molecules are shown by their SMILES. Screen size: about 2,400 compounds; about 750 (31%) were called active. The list shows a part of the results. A number with no mark means an inactive call.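 How the source made its calls: active means median signal gain over dofetilide-blocked control wells reaching their mean plus 3 SD, so readout 1 at least 0; inactive means the rest.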

In the assay the target is Voltage-gated inwardly rectifying potassium channel KCNH2 (Homo sapiens) (UniProt Q12809). The experiment in a line: modulators restoring hERG flux under dofetilide – cell-based, thallium flux, duplicate retest, dofetilide IC70, confirmation (AID 1835). As to conditions: hERG cell line, FluxOR thallium flux, dofetilide-blocked; at 10 µM; hits give high values.
Voltage-gated inwardly rectifying potassium channel KCNH2 (Homo sapiens), sequence (Q12809 whole entry, looked up): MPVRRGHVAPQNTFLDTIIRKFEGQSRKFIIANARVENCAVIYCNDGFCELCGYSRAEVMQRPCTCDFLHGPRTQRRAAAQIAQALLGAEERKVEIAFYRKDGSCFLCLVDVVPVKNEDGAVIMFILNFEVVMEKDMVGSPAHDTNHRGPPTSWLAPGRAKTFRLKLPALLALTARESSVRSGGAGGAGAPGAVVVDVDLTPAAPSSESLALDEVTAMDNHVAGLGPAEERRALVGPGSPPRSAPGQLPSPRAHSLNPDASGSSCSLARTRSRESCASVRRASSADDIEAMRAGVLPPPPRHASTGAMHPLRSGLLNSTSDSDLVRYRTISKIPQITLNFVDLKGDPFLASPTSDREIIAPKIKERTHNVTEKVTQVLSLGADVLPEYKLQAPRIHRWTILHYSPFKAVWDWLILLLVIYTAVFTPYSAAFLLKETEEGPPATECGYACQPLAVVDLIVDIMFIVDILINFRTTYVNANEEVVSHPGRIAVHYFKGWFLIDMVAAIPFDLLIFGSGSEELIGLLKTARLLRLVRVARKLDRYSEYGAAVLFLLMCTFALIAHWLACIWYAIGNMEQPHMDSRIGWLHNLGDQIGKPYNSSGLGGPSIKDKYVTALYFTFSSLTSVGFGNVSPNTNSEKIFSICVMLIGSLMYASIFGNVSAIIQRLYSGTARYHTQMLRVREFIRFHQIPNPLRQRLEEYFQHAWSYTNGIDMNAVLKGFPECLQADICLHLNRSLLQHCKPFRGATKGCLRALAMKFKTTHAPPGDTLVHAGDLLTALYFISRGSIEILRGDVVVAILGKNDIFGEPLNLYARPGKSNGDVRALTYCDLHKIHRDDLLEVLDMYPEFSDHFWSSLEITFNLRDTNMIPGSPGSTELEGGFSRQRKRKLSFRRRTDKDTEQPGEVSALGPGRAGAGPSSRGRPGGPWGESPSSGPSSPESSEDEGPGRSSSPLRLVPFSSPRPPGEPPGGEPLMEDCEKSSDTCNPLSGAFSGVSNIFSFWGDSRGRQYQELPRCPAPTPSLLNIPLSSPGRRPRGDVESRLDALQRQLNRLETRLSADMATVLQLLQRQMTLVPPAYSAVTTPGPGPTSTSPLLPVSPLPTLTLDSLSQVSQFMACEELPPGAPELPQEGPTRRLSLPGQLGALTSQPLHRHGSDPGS
Turning to `Cc1ccc2c(c1)c1c(n2CC(O)Cn2nc(C)c(Br)c2C)CCCC1` (stereo not given), the activity increase over dofetilide control, less the hit threshold is -8%. For `Cc1ccccc1Cn1c(O)c(N=NC(=S)Nc2ccccc2F)c2ccccc21` the value was 6% (active); for `Cc1ccccc1C(=O)NNC(=O)C(=O)Nc1cccc(Cl)c1C`, 27% (active).

As for `CCC1(C(=O)O)NC(c2cc(OC)ccc2O)C2C(=O)N(Cc3ccccc3)C(=O)C21` (stereo not given), the activity increase over dofetilide control, less the hit threshold was -18%. For `Cc1ccc(C(=O)O)cc1-c1ccc(/C=C2\SC(=O)N(CC(=O)Nc3ccccc3)C2=O)o1` the value was 87% (active). In the case of `Cc1ccc(NC(=O)CN2C(=O)S/C(=C/c3ccc(-c4cc(C(=O)O)ccc4C)o3)C2=O)cc1C`, the activity increase over dofetilide control, less the hit threshold is -29%. Under `C=CCNC(=O)COc1ccc(Oc2ccccc2)cc1` stands -6%; under `Oc1c(N=NC(=S)Nc2ccccc2F)c2ccccc2n1Cc1ccccc1`, 36% (active).

Consider `CCCCOC(=O)c1ccc(NC(=S)NC(=O)c2c(Cl)cnn2C)cc1`, for which the activity increase over dofetilide control, less the hit threshold was -11%. For `Cc1nc(NC(=O)c2ccco2)sc1C(=O)O` the value was -10%; for `CC(C)(C)SCCNC(=O)CN1C(=O)c2ccccc2S1(=O)=O`, -4%. Under `COc1ccc(-c2csc(NC(=S)NC(=O)c3ccco3)n2)cc1Br` stands -17%. Under `CCOc1ccc(NC(=O)CSc2nc3nc(C)cc(C)n3n2)cc1` stands -8%. Turning to `COC(=O)CSc1nc(N2CCCCC2)c2c(c1C#N)CCCC2`, the activity increase over dofetilide control, less the hit threshold was 5% (active). Under `C/C(O)=C/c1nc2ccccc2[nH]c1=O` stands -7%; under `Cc1cc(S(=O)(=O)N2CCOCC2)ccc1OCC(=O)NCc1ccco1`, -7%. For `COc1ccc(-c2c(C#N)c(SCC(=O)c3cc4ccccc4oc3=O)nc(C)c2C(=O)Nc2ccccc2)cc1` the value was -13%; for `C=C(C)CSc1nc(N)cc(=O)[nH]1`, -4%.

As for `Cc1ccc(C)c(OCc2cc(C(=O)N3CCNC(=O)C3)no2)c1`, the activity increase over dofetilide control, less the hit threshold was -7%. For `Cn1nnnc1SCC(=O)Nc1ccccn1` the value was 4% (active). For `Cc1nn(CC(=O)Nc2ccc(C(=O)N3CCCC3)cc2)c(=O)c2ccccc12` the value was -11%. Under `C/C(CCC12CC3CC(CC(C3)C1)C2)=N\NC(N)=S` stands 0%; under `FC(F)(F)c1cnc2c(c1)[nH]c(=S)n2-c1ccc(Cl)cc1`, 21% (active). Regarding `CN(C)S(=O)(=O)c1cccc(C(=O)Nc2cccnc2)c1`, the activity increase over dofetilide control, less the hit threshold is -6%.

As to `CCCN1C(=O)/C(=C/c2ccc3c(c2)OCO3)NC1=S`, the activity increase over dofetilide control, less the hit threshold was -13%. Under `CCn1c(SC(C)C(=O)O)nc2sc3c(c2c1=O)CCC3` (stereo not given) stands 7% (active); under `S=c1[nH]c2cc(-c3ccccc3)ccc2o1`, 84% (active); under `CCOC(=O)c1nnsc1NC(C)=O`, -13%. As to `COc1ccc(NC(=O)c2ccccc2SC)cc1OC`, the activity increase over dofetilide control, less the hit threshold was -18%. `Cc1cccc(/C=C/C(=O)c2cc(Br)ccc(=O)c2O)c1`: the activity increase over dofetilide control, less the hit threshold is -14%. `Cc1ccc2c(Cl)cc(Cl)c(OCC(=O)NC3CCS(=O)(=O)C3)c2n1` (stereo not given): the activity increase over dofetilide control, less the hit threshold was -15%. For `O=C(Nc1ccsc1C(=O)O)c1ccccc1Cl` the value was -16%; for `C/C(=C\C(=O)c1ccncc1)Nc1ccccc1O`, -7%. For `CCOC(=O)c1c(NS(=O)(=O)c2ccc(Br)cc2)sc2c1CCC2` the value was 68% (active); for `CN1CCN(C(=S)NC(=O)c2ccc(C(C)(C)C)cc2)CC1`, -15%.

As to `Cc1ccc(O)c(C(=O)CC(=O)c2ccccc2Cl)c1`, the activity increase over dofetilide control, less the hit threshold was -2%. Under `Cc1cc(NC(=O)CSc2ccc3nnc(-c4cccs4)n3n2)no1` stands -17%; under `CC(C)(C)NS(=O)(=O)c1ccc(NC(=O)c2cc(-c3ccccc3)nc3ccccc23)cc1`, -11%. For `Cc1cccc(NC(=S)NC(=O)c2cc(-c3ccccc3)nc3ccccc23)c1` the value was 8% (active); for `Cc1ccc(-c2nnn(CC(=O)N(CC3CCCO3)C(C(=O)NC3CCCC3)c3ccc(O)cc3)n2)o1` (stereo not given), -7%; for `CCOC(=O)c1cnc(-n2nc(C)cc2C)nc1Nc1cccc(C(=O)O)c1`, -2%. Turning to `CN(Cc1ccsc1)C(=O)CCc1nnc(Cc2c[nH]c3ccccc23)o1`, the activity increase over dofetilide control, less the hit threshold was -8%. Under `Oc1c(N=Nc2ccccn2)ccc2ccccc12` stands -5%. `CCN(CC)c1ccc(NC(=S)NC(=O)c2cccs2)cc1`: the activity increase over dofetilide control, less the hit threshold was 8% (active). In the case of `O=C(COc1ccc(Cl)cc1Cl)Nc1cccnc1`, the activity increase over dofetilide control, less the hit threshold was -2%. Under `COCC(=O)NC1CC2CCC(C1)N2C(=S)Nc1ccccc1C(=O)OC` (stereo not given) stands -6%; under `CCOC(=O)c1c(C)oc2cc(Br)c(OC)cc12`, -2%. For `COC(=O)Oc1ccc(/C=C/C(=O)OC(C)C)cc1OC(=O)OC` the value was 2% (active); for `CCC1(c2ccccc2)NC(=S)N(c2ccc(C)c(C)c2)N1` (stereo not given), 86% (active); for `CN(C)c1ccc(N=Nc2ccc(C(=O)O)cc2)cc1`, -4%. For `CCOC(=O)N/N=C\c1ccc(-c2cc(Cl)ccc2Cl)o1` the value was -2%; for `Cc1n[nH]c(C)c1CCNC(=O)C1CCC(=O)N(Cc2ccccc2F)C1` (stereo not given), -15%.

Consider `O=C(N/N=C/c1ccsc1)C1CC1`, for which the activity increase over dofetilide control, less the hit threshold was -4%. Under `CC(C)C(=O)Nc1cccc(C(=O)Nc2ccccc2C(=O)O)c1` stands -7%; under `CCOC(=O)N1CCC(N2C(=O)c3ccccc3C2Nc2cccnc2)CC1` (stereo not given), 11% (active); under `CCC1(C)Cc2c(sc3nc(SC)[nH]c(=S)c23)CO1` (stereo not given), 87% (active). Consider `O=C(COC(=O)c1cccs1)NCCN1C(=O)CSC1=O`, for which the activity increase over dofetilide control, less the hit threshold is -9%. For `COC(=O)C1=NN(C(=O)c2ccc(Cl)cc2)C(O)(c2ccccc2)C1` (stereo not given) the value was 74% (active); for `O=C(NC(C(=O)c1ccccc1)n1cnccc1=O)c1ccccc1` (stereo not given), -3%. For `COc1ccc(-c2ccc3c(N)c(C(=O)c4ccc(OC)c(OC)c4)sc3n2)cc1` the value was -9%; for `O=C1c2ccccc2C(=O)N1Cc1ccco1`, -8%; for `CCOC(=O)C1CCN(S(=O)(=O)c2cccc3nonc23)CC1`, 2% (active).

Regarding `COc1ccc(N(C(=O)c2ccco2)S(=O)(=O)c2cccs2)cc1`, the activity increase over dofetilide control, less the hit threshold is -6%. Under `Cc1c(C)n(CCN(C)C)c2ccc(C(=O)OCCN(C)C)cc12` stands -7%; under `CC1(C)Cc2c(sc3[nH]c(=S)n(Cc4ccccc4)c(=O)c23)CO1`, -10%; under `S=c1[nH]c2ccccc2c2ccccc12`, -3%.

On to `CCCOc1ccc(CN(CCC#N)C(=S)NC(=O)c2ccccc2)cc1`, for which the activity increase over dofetilide control, less the hit threshold is 9% (active). As for `O=[N+]([O-])c1cc(F)c2cccnc2c1O`, the activity increase over dofetilide control, less the hit threshold was -6%. In the case of `CCc1cc2cc(C)cc(C)c2[nH]c1=S`, the activity increase over dofetilide control, less the hit threshold is 14% (active). Take `COC(=O)c1sc(NC(=S)NC(=O)c2ccccc2C)nc1C`: the activity increase over dofetilide control, less the hit threshold is 26% (active).
